Screening results deposited in PubChem BioAssay by several laboratories.
Smad3 FoxH1 inh – Smad3 (human) transcription factor binding inhibition | AID 630 | 0.29% of 88,000 active | inhibition, % at 25 µM | TR-FRET Smad3/Dy647-FoxH1 peptide binding, europium anti-His;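 active means compounds that reduce the energy-transfer binding signal between the protein and its labelled peptide by more than half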;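 further: 0% = Smad3 plus labelled peptide maximal FRET and 100% = peptide-only background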
Target sequence (P84022 whole entry, looked up): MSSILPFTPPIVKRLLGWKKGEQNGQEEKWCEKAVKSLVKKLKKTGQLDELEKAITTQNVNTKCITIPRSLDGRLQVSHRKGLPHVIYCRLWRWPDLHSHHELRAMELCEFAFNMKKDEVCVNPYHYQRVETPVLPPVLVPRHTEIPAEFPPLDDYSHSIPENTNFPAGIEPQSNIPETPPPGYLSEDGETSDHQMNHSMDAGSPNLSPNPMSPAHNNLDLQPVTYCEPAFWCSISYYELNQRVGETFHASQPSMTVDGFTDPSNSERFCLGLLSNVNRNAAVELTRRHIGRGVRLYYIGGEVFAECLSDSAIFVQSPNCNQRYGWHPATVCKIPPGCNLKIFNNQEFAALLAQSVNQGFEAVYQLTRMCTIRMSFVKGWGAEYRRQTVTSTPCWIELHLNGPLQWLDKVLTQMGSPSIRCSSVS
DAT uptake mod – modulates human dopamine transporter uptake under cocaine; Q01959; LLC-PK1 hDAT cells, [14C]-dopamine uptake with cocaine IC80; actives deviate in either direction; B-score at 10 µM; 1.3% of 110,000 active; AID 449768;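 active means Z score or B-score, a plate-position-corrected score, falls beyond the plate's 99.7% confidence bounds, in either direction; inactive means both scores lie inside the 99.7% bounds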;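 further: scored against the spread of the other compound wells on the same plate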
PostGolgi yeast – growth inhibition of a yeast mutant, post-Golgi transport screen. 0.9% of 98,000 active. post-Golgi transport phenotypic cell assay. inhibition, % at 10 µM;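 further: yeast cells grown in 1536-well plates; yeast grown about 18 h at 30C before absorbance read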
Cav32 inh – blocks human Cav3.2 T-type calcium channel; 4% of 100,000 active; O95180; B-score at 10 µM; Cav3.2-expressing cells, Fluo-4 calcium fluorescence FDSS; stronger effect = lower value; AID 449739;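 active means single-dose well whose peak fluorescence ratio is a statistical outlier from its plate by either plate-standardised score or position-corrected B-score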
TNAP act mid DEA – human TNAP activation, intermediate phosphate acceptor; P05186; purified TNAP, CDP-star luminescence, 100 mM DEA, 30 min; stronger effect = higher value; scale: 0 levamisole-inhibited, 1 vehicle-only enzyme; activation factor at 20 µM; 64,000 tested, under 10 active; AID 813;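 active means activation factor of at least 2 at 20 µM, relative to controls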
PostGolgi ctrl – inhibits growth of the yeast control strain | efflux-deficient yeast background strain, growth absorbance A615, 16 h | inhibition, % at 10 µM | 5% of 98,000 active | AID 738
* = called active by the depositor; ! = not active in a repeat. The list is not random: actives were taken first. Their share in the collection is about 8.7%. Unless noted, no stated cut-off is given here; in the data, active means inhibition above about 30%; inactive means the rest.

`C/C=C(\C)c1nnc(NC(=O)C(C)C)s1` gave Smad3 FoxH1 inh -4.5, DAT uptake mod 0.859, PostGolgi yeast 0.5, Cav32 inh 0.0391, TNAP act mid DEA 0.8 and PostGolgi ctrl -0.9.
`COc1ccc(OCc2nnc3n2N=C(c2ccc(OC)cc2)CS3)cc1` gave Smad3 FoxH1 inh 4.2, DAT uptake mod 2.15, PostGolgi yeast -2.2, Cav32 inh -7.58*, TNAP act mid DEA 0.9 and PostGolgi ctrl 32.1*.
Screening O=C1CC(C(=O)N(c2cccc(F)c2)C(C(=O)NC2CCCC2)c2ccccn2)CS1 (configuration not stated) returned Smad3 FoxH1 inh -7.4, DAT uptake mod 0.00652, PostGolgi yeast 3.7, Cav32 inh 0.732, TNAP act mid DEA 0.9 and PostGolgi ctrl 37.3*.
CCCCOc1ccc(C(=O)N/C(=C\c2ccc(OC)cc2)C(=O)OCc2ccco2)cc1 was read as DAT uptake mod 1.05, PostGolgi yeast -3.5, Cav32 inh -8.62* and PostGolgi ctrl 20.5.
COC(=O)CSc1nc(N2CCCCC2)c2c(c1C#N)CCCC2 was read as Smad3 FoxH1 inh 16.6, DAT uptake mod -0.828, PostGolgi yeast -4.9, Cav32 inh -2.71, TNAP act mid DEA 0.9 and PostGolgi ctrl 38.3*.
Cn1c(=O)n(Cc2ccccc2)c(=O)c2c1nc1n2CCCN1CCc1ccccc1 was read as Smad3 FoxH1 inh 13.9, DAT uptake mod 2.31, PostGolgi yeast -1.7, Cav32 inh -2.74 and PostGolgi ctrl 26.5.
For CCC(CC)C(=O)Nc1cccc(/C(C)=N\NC(=O)c2ccc(C)s2)c1 the results were DAT uptake mod 0.829, PostGolgi yeast 8.7, Cav32 inh -5.81* and PostGolgi ctrl 0.6.
`CCCCC(c1nnnn1Cc1ccco1)N1CCN(c2nc3ccccc3s2)CC1` (configuration not stated) gave Smad3 FoxH1 inh -3.9, DAT uptake mod 0.468, PostGolgi yeast 93.6*, Cav32 inh -4.28, TNAP act mid DEA 0.9 and PostGolgi ctrl 45.6*.
Screening Cn1c(-c2c(N)n(C3CCCC3)c3nc4ccccc4nc23)nc2ccccc21 returned Smad3 FoxH1 inh 0.5, DAT uptake mod -0.0319, PostGolgi yeast 24.2, Cav32 inh 1.27, TNAP act mid DEA 1 and PostGolgi ctrl 100.2*.
`CC(C)(C)OC(=O)[C@H](Cc1ccccc1)NC(=O)c1[nH]cnc1C(=O)Nc1cccc(Cl)c1` gave DAT uptake mod 0.557 and Cav32 inh -0.103.
For CC(C)CCNC(=O)CN(Cc1ccc2c(c1)OCO2)C(=O)Cn1nnc(-c2cccs2)n1 the results were Smad3 FoxH1 inh -0.4, DAT uptake mod 2.63, PostGolgi yeast 7.4, Cav32 inh -3.39, TNAP act mid DEA 0.9 and PostGolgi ctrl 7.5.
CN(C)S(=O)(=O)Nc1ccc(Oc2ccccc2)cc1 was read as Smad3 FoxH1 inh 12.4, DAT uptake mod 0.625, PostGolgi yeast 3.4, Cav32 inh -1.9, TNAP act mid DEA 1 and PostGolgi ctrl 9.1.
COc1c(O)cccc1[C@H](O)C1CCN(CCc2ccc(F)cc2)CC1 was read as DAT uptake mod 0.51 and Cav32 inh 0.26.
`CCOCCCNC(=O)c1ccccc1SCC` gave Smad3 FoxH1 inh -4.4, DAT uptake mod 0.128, Cav32 inh 0.159 and TNAP act mid DEA 0.9.
Screening Cc1cccc(C)c1NC(=O)N1C(C(=O)O)CSC1C(=O)O (configuration not stated) returned DAT uptake mod 2.08, PostGolgi yeast -1.1, Cav32 inh 0.926 and PostGolgi ctrl 0.8.
For O=c1oc2ccccc2n1CSc1nc2ccccc2s1 the results were Smad3 FoxH1 inh 1.6, DAT uptake mod -0.594, PostGolgi yeast -10.1, Cav32 inh -4.09*, TNAP act mid DEA 0.9 and PostGolgi ctrl 18.3.
For CCOc1cc(CNC(C)C)c(Cl)cc1OCC(=O)NCCc1ccccc1 the results were DAT uptake mod -1.53, PostGolgi yeast 0.2, Cav32 inh 2.15 and PostGolgi ctrl 0.6.
For COc1cccc(NC(=O)c2ccccc2-c2nc(-c3ccccc3)no2)c1 the results were Smad3 FoxH1 inh -15.3, DAT uptake mod 0.416, PostGolgi yeast -2.8, Cav32 inh -0.534, TNAP act mid DEA 0.9 and PostGolgi ctrl 41.6*.
c1ccc(N(c2ccccc2)c2nc(N3CCOCC3)nc(N3CCOCC3)n2)cc1 was read as Smad3 FoxH1 inh 2.9 and TNAP act mid DEA 0.9.
Screening O=C(CN1CCN(S(=O)(=O)c2cc(Cl)ccc2Cl)CC1)Nc1ccc2c(c1)OCCO2 returned Smad3 FoxH1 inh -5.8, DAT uptake mod 1.81*!, PostGolgi yeast 0.5, TNAP act mid DEA 0.9 and PostGolgi ctrl 13.6.
Screening COc1cccc(NC(=O)c2ccc(CN3CCOCC3)cc2)c1 returned Smad3 FoxH1 inh 6.5, DAT uptake mod 1.03, PostGolgi yeast 0.6, Cav32 inh 0.564, TNAP act mid DEA 1 and PostGolgi ctrl 9.9.
Screening CCC(c1nnnn1CC1CCCO1)N(CCN1CCOCC1)Cc1cc2cc(C)ccc2[nH]c1=O (configuration not stated) returned Smad3 FoxH1 inh 2.6, DAT uptake mod -1.8*, PostGolgi yeast -19.0, Cav32 inh 0.363, TNAP act mid DEA 0.9 and PostGolgi ctrl -3.3.
For CCOC(=O)C1CCN(C(=O)C2CCN(c3nc4ccc(OC)cc4s3)CC2)CC1 the results were Smad3 FoxH1 inh -4.2, DAT uptake mod -8.15*, PostGolgi yeast -2.8, Cav32 inh 2.02, TNAP act mid DEA 1 and PostGolgi ctrl 7.5.
Screening CN1CCN(C(=O)C2=C[C@H](c3ccc4c(c3)OCO4)C[C@H](OCCCCO)O2)CC1 returned DAT uptake mod -0.273 and Cav32 inh 1.62.
`Oc1ccccc1-c1nnc(COc2ccc(Cl)cc2Cl)o1` gave Smad3 FoxH1 inh 7.7, DAT uptake mod 0.514, PostGolgi yeast 3.1, Cav32 inh -5.89*, TNAP act mid DEA 0.8 and PostGolgi ctrl 4.0.
Screening Cc1c([C@H]2[C@@H](CC#N)C2(C)C)c2ccccc2n1C returned Smad3 FoxH1 inh 11.6, DAT uptake mod 0.694, PostGolgi yeast -8.7, Cav32 inh -0.75, TNAP act mid DEA 1 and PostGolgi ctrl 11.0.
For CCOc1ccc(S(=O)(=O)n2cnc3cc(C)c(C)cc32)cc1 the results were Smad3 FoxH1 inh -1.3, DAT uptake mod -0.00814, PostGolgi yeast 0.8, Cav32 inh -2.47, TNAP act mid DEA 0.9 and PostGolgi ctrl 10.2.
`CC/C(C)=C1\SC(N2CCOCC2)=NC1=O` gave Smad3 FoxH1 inh -1.8, DAT uptake mod 0.0715, PostGolgi yeast -1.9, Cav32 inh 1.25 and PostGolgi ctrl 6.2.
